From PubChem BioAssay AID1159580 (chemical genetic matrix, 2015)
Values joined by “and” are separate entries in the source; they are usually repeats but may differ in a detail not shown here. Identical values can stand only once. Screen size: about 5,500 compounds; about 2,000 (36%) were called active. Roughly 18% stayed inconclusive and do not appear here. No stated cut-off is given here; in the data, active means normalized growth mostly below about 0.91 (no sharp cut-off); inconclusive means no clear call, values can overlap the other calls; inactive means mostly above about 0.92. The list shows a part of the results.

Test: chemical genetic growth profiling, strain panel (AID 1159580);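 further: tested at 20 µM; growth read once vehicle control cultures reached saturation at 30 °C; 1 = growth at the plate median or of vehicle wells; lower values mean less growth of the strain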
Settings: S. cerevisiae deletion strains, growth OD

Measured: normalized growth

CC1(C)S[C@@H]2[C@H](NC(=O)C(C(=O)O)c3ccccc3)C(=O)N2[C@H]1C(=O)O (stereo partly drawn)
inactive: locus YAL021C, strain ccr4, active compounds read low 0.979 | locus YAL026C, strain drs2, active compounds read low 0.979 | locus YAL030W, strain snc1, active compounds read low 0.985 | locus YBL061C, strain skt5, active compounds read low 0.959 | locus YBR009C, strain hhf1, active compounds read low 0.934 | locus YBR021W, strain FUR4, active compounds read low 0.998 | locus YBR023C, strain chs3, active compounds read low 0.966 | locus YBR171W, strain sec66, active compounds read low 0.948 | locus YBR229C, strain ROT2, active compounds read low 0.987 | locus YBR231C, strain swc5, active compounds read low 1 | locus YBR279W, strain paf1, active compounds read low 0.985 | locus YCL011C, strain gbp2, active compounds read low 0.933 | locus YCL016C, strain dcc1, active compounds read low 0.938 | locus YCL029C, strain bik1, active compounds read low 0.99 | locus YCL061C, strain MRC1, active compounds read low 0.976 | locus YCL069W, strain vba3, active compounds read low 0.985 | locus YCR088W, strain abp1, active compounds read low 0.996 | locus YDL005C, strain med2, active compounds read low 0.999 | locus YDL035C, strain GPR1, active compounds read low 1.02 | locus YDL040C, strain nat1, active compounds read low 0.997 | locus YDL074C, strain BRE1, active compounds read low 0.995 | locus YDL101C, strain DUN1, active compounds read low 0.982 | locus YDL134C, strain PPH21, active compounds read low 0.999 | locus YDL185W, strain tfp1, active compounds read low 0.982 | locus YDL192W, strain arf1, active compounds read low 0.98 | locus YDR001C, strain nth1, active compounds read low 0.98 | locus YDR069C, strain doa4, active compounds read low 0.978 | locus YDR101C, strain arx1, active compounds read low 0.994 | locus YDR137W, strain rgp1, active compounds read low 0.944 | locus YDR159W, strain sac3, active compounds read low 1.01 | locus YDR162C, strain NBP2, active compounds read low 1.01 | locus YDR195W, strain ref2 0.987 | locus YDR297W, strain sur2, active compounds read low 0.969 | locus YDR318W, strain mcm21, active compounds read low 0.99 | locus YDR334W, strain swr1, active compounds read low 0.926 | locus YDR335W, strain msn5, active compounds read low 0.978 | locus YDR388W, active compounds read low 0.995 | locus YDR392W, strain spt3, active compounds read low 0.895 | locus YDR502C, strain sam2, active compounds read low 0.995 | locus YEL003W, strain gim4, active compounds read low 0.99 | locus YEL037C, strain rad23, active compounds read low 0.977 | locus YEL061C, strain CIN8 (second series), active compounds read low 0.989 | locus YEL061C, strain CIN8, active compounds read low 1 | locus YER015W, strain faa2, active compounds read low 0.986 | locus YER016W, strain bim1, active compounds read low 0.962 | locus YER110C, active compounds read low 0.979 | locus YER111C, strain swi4, active compounds read low 0.979 | locus YER155C, strain BEM2 (second series), active compounds read low 1.03 | locus YER155C, strain BEM2, active compounds read low 0.991 | locus YER167W, strain BCK2, active compounds read low 0.993 | locus YFR010W, strain ubp6, active compounds read low 0.962 | locus YGL078C, strain dbp3, active compounds read low 0.993 | locus YGL086W, strain mad1, active compounds read low 0.989 | locus YGL167C, strain pmr1, active compounds read low 0.96 | locus YGL173C, strain kem1, active compounds read low 0.96 | locus YGL227W, strain vid30, active compounds read low 0.985 | locus YGL240W, strain doc1, active compounds read low 1.01 | locus YGL248W, strain PDE1, active compounds read low 0.982 | locus YGL253W, strain hxk2, active compounds read low 0.982 | locus YGR135W, strain pre9, active compounds read low 0.988 | locus YGR252W, strain gcn5, active compounds read low 0.981 | locus YHR013C, strain ard1, active compounds read low 0.949 | locus YHR027C, strain rpn1, active compounds read low 0.945 | locus YHR030C, strain SLT2, active compounds read low 0.991 and 1.01 | locus YHR079C, strain IRE1 (second series), active compounds read low 0.989 | locus YHR079C, strain IRE1, active compounds read low 1.02 | locus YHR094C, strain hxt1, active compounds read low 0.984 | locus YHR129C, strain ARP1, active compounds read low 0.99 | locus YHR142W, strain chs7, active compounds read low 0.934 | locus YHR200W, strain rpn10, active compounds read low 0.985 | locus YIL066C, strain RNR3, active compounds read low 1.01 | locus YIL073C, strain SPO22, active compounds read low 1.03 | locus YIL125W, strain kgd1, active compounds read low 0.984 | locus YIR030C, strain dcg1, active compounds read low 0.987 | locus YJL092W, strain hpr5, active compounds read low 0.968 | locus YJL095W, strain BCK1 (second series), active compounds read low 0.975 | locus YJL095W, strain BCK1, active compounds read low 0.978 and 1 | locus YJL115W, strain asf1, active compounds read low 0.952 | locus YJL129C, strain trk1, active compounds read low 0.944 | locus YJL134W, strain LCB3, active compounds read low 0.992 | locus YJL154C, strain vps35, active compounds read low 0.982 | locus YJL164C, strain tpk1, active compounds read low 0.962 | locus YJL166W, strain qcr8, active compounds read low 0.977 | locus YJL168C, strain set2, active compounds read low 0.984 | locus YJL187C, strain SWE1 (second series), active compounds read low 0.988 | locus YJL187C, strain SWE1, active compounds read low 0.979 | locus YJR043C, strain POL32, active compounds read low 1.01 | locus YJR066W, strain TOR1, active compounds read low 0.992
